# Results with a measured potency or affinity are listed apart. Results filed as inconclusive are left out. A number with no mark means an inactive call. The source made the active and inactive calls. No rule for the calls is given here.
# Assay: cytotoxicity in NIH-3T3 fibroblasts, dose response, cytotoxicity control for antifungal drug resistance project, cell-based, Alamar Blue, fluconazole, dry powder (AID 488809)
# Details: NIH-3T3 fibroblasts + fluconazole, Alamar Blue viability, 48 h; series mostly up to 26 µM
SMILES,outcome,"activity change, negative = toxicity"
COc1ccc(OC)c2c(C)cc(N3CCN(C(=O)c4ccc(Cl)cc4)CC3)nc12,inactive,
O=C(Cn1nc(C(=O)N2CCCCC2)c2ccccc21)N1CCOCC1,inactive,
O=C(c1ccc(Cl)cc1)N1CCN(c2ccc(Cl)cc2)CC1,inactive,
COC(=O)Cn1nc(-c2ccc(C)cc2)c2ccccc21,inactive,
O=C(O)c1c2ccccc2nn1Cc1ccc(Cl)cc1,inactive,
O=C(O)c1nn(Cc2ccc(Cl)cc2)c2ccccc12,inactive,
O=C(c1ccc(Cl)cc1)N1CCN(c2ccccn2)CC1,inactive,
O=C(Cn1nc(-c2ccccc2)c2cc(Cl)ccc21)N1CCOCC1,inactive,
Cc1nn(S(C)(=O)=O)c2ccccc12,inactive,
CCCNC(=O)Cn1nc(-c2ccccc2)c2ccccc21,inactive,
O=C(Cn1c2ccccc2c2nc3n(c(=O)c21)CCCS3)c1ccc(F)cc1,inactive,
CCOC(=O)c1c2ccccc2nn1Cc1ccc(Cl)cc1,inactive,
COC(=O)Cn1nc(-c2ccccc2)c2ccccc21,inactive,
CNC(=O)Cn1nc(-c2ccccc2)c2ccccc21,inactive,
CC1CCN(C(=O)Cn2c3ccccc3c3nc4n(c(=O)c32)CCS4)CC1,inactive,
COC(=O)Cn1nc(-c2ccc(Cl)cc2)c2ccccc21,inactive,
O=C(Cn1c2ccccc2c2nc3n(c(=O)c21)CCS3)N1CCCC1,inactive,
O=c1c2[nH]c3ccccc3c2nc2n1CCS2,inactive,
CCCCNC(=O)N1CCN(c2ccnc3cc(Cl)ccc23)CC1,inactive,
COc1ccc2c(c1)c1nc3n(c(=O)c1n2CC(=O)N1CCC(C)CC1)CCS3,,15.5% [at 2.6 µM]

# Source: PubChem BioAssay AID488809 (Broad Institute, 2010)
